Screening data: PubChem BioAssay, several laboratories
GPR7 antag = GPR7 receptor antagonists, primary screen, cell-based, fluorescence, single concentration. Neuropeptides B/W receptor type 1 (Homo sapiens), P48145. GPR7-expressing cells, fluorescence antagonist assay. inhibition, % at 4.4 µM. 290,000 tested, 1.1% active. AID 1861, 2009; in the data active = inhibition above about 16%, passing the limit was not always enough;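 note: cells stimulated with the agonist NPW; 0% = agonist with vehicle and 100% = vehicle without agonist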
ANO1 activ = TMEM16A chloride channel activators or potentiators, primary screen, cell-based, HTS; Anoctamin-1 (Mus musculus), Q8BHY3; HEK293 TMEM16A/YFP-H148Q/I152L, iodide quench fluorescence; stronger effect = lower value; B-score at 10 µM; 340,000 tested, 0.3% active;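 active = fluorescence-ratio B-score plate-corrected deviation score at least 3 library SD below zero, with starting fluorescence score within 5 deviations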;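 note: channel opened by trigger with iodide after compound preincubation; score built on the fluorescence ratio of max minus min over baseline; more negative score means more quench and so TMEM16A activation or potentiation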
CHT inh = inhibitors of human choline transporter CHT; 310,000 tested, 0.86% active; B-score at 10 µM; High affinity choline transporter 1 (Homo sapiens), Q9GZV3; AID 488975, 2010; CHT-expressing cells, membrane potential dye, choline response; stronger effect = lower value;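 active = B-score over 3 SD under the library average, and starting fluorescence ratio not unusually high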;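 note: choline stimulus applied at its EC90 after an EC20 pre-addition; B-score computed on integrated fluorescence ratio after choline addition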
Target sequence (Q9GZV3 whole entry, looked up): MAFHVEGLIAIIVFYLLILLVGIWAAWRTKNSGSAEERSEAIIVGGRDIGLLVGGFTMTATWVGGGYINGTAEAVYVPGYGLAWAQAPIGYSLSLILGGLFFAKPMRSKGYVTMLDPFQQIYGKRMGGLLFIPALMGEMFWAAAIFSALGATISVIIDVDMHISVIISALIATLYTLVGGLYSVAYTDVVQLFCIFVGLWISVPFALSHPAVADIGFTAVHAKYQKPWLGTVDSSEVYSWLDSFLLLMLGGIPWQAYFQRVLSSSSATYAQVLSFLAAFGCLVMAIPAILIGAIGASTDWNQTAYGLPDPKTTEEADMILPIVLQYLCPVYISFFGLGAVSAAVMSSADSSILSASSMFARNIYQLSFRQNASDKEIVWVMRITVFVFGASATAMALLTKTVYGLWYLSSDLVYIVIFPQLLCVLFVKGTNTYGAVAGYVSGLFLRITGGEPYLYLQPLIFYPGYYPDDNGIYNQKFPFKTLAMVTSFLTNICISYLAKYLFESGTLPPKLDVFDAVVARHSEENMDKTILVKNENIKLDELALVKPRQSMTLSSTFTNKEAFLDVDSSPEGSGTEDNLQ
CHT allo act = CHT positive allosteric modulators, primary screen, cell-based, membrane potential dye, choline EC20 | CHT-expressing cells; stronger effect = higher value; LV-AA mutant CHT in HEK293 cells | B-score at 10 µM | 310,000 tested, 0.49% active | AID 488977, 2010;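 active = initial fluorescence not abnormally high and integrated response B-score, plate-corrected, over 3 SD above library mean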
Kir21 inh = inhibitors of mouse Kir2.1 inward-rectifier potassium channel; Inward rectifier potassium channel 2 (Mus musculus), P35561; HEK293-Kir2.1, FluxOR thallium flux fluorescence; stronger effect = lower value; B-score at 10 µM; 310,000 tested, 0.85% active; AID 1672, 2009;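 active = fluorescence ratio B-score at or below minus 3 SD of library scores, with starting-brightness B-score within 2 SD, cut at about -4.2 in these data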;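 note: channel flux triggered by added potassium and thallium sulfate stimulus; B-score of peak minus minimum fluorescence over baseline after thallium stimulus; more negative B-score means stronger Kir2.1 block with less thallium influx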
ANO1 block = TMEM16A chloride channel inhibitors, primary screen, cell-based, HTS; Anoctamin-1 (Mus musculus), Q8BHY3; HEK293 TMEM16A/YFP iodide influx fluorescence, ionomycin; AID 588511, 2011; 310,000 tested, 1.2% active; normalized B-score (activity score, 25-100; higher = stronger inhibition) at 10 µM;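 active = ratio plate-corrected score three or more library SD toward inhibition, starting fluorescence score within five deviations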;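 note: score derived from kinetic fluorescence span divided by baseline fluorescence per well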
An asterisk follows results filed as active; i = inactive; x = not tested or not shown. The list is not random: actives were taken first. Their share in the collection is about 3.7%.

SMILES | GPR7 antag | ANO1 activ | CHT inh | CHT allo act | Kir21 inh | ANO1 block
O=C(Nc1ccc(OC(F)(F)F)cc1)Nc1cccc([N+](=O)[O-])c1 | 43* | i | i | i | -0.31 | i
COc1ccc(C)cc1-n1nnnc1SCC1CCCCO1 (stereo not drawn) | 10 | i | i | i | -4.7* | i
CC(C)CCC1(C)NC(=O)N(CC(=O)c2ccc[nH]2)C1=O (stereo not drawn) | x | i | i | i | 0.53 | i
CN(C)c1ccc(/C=C(\C#N)C(=O)c2ccccc2)cc1 | 29* | i | i | i | -0.28 | i
CN(C)CC/C=C1\c2cc(Cl)ccc2Sc2cc(F)c(F)cc21 | x | i | i | i | -4.2* | i
C=CCSC(=C(C#N)C#N)c1cc2c([nH]1)CCCC2 | 11 | i | i | i | -0.29 | 100*
Cc1nn(-c2ccc(C(F)(F)F)cn2)c(C)c1Oc1ccccc1O | 4 | -34* | i | i | 1.4 | i
CC(NCCS(=O)(=O)c1ccc(Cl)cc1)c1cccc(Cl)c1 (stereo not drawn) | -4 | i | i | i | -13* | i
CN(CCOCCOc1ccc(Cl)cc1Br)Cc1ccccc1 | 10 | i | i | i | -7.3* | i
O=C(Cn1c(C(=O)N2CCN(C3CCCCC3)CC2)cc2sccc21)c1ccccc1 | 20* | i | i | i | -1.3 | i
O=C1ON=C(c2ccc(Cl)cc2)/C1=C/c1ccc(O)cc1 | -6 | x | i | i | -6.1* | i
Cc1ccc(C(=O)N2CCCC2)cc1S(=O)(=O)N1CCCCC1 | -2 | i | i | i | 0.54 | i
COc1cc([N+](=O)[O-])ccc1-c1ccc(/C=C2\C(=O)ON=C2c2ccccc2)o1 | x | -5.7* | x | x | x | x
N#Cc1ccccc1S(=O)(=O)N1CCN(C(=O)CCC2CCCC2)CC1 | x | -23* | x | x | x | x
O=C(Nc1cccnc1)c1ccc(Oc2ccccc2)cc1 | -10 | i | i | i | -0.32 | 25*
COc1ccc2ccccc2c1-c1sc(Nc2ccccc2)n[n+]1-c1ccc(F)cc1 | 6 | i | i | i | -5.6* | 100*
CC(COc1ccccc1Cc1ccccc1)N1CCCCC1 (stereo not drawn) | x | x | i | i | -5.8* | i
CCN(Cc1ccccc1)CC(O)COc1ccccc1 (stereo not drawn) | 2 | i | i | i | -2.4 | i
Cc1ccc(C)c(SCC(=O)c2ccc[nH]2)c1 | -5 | i | i | i | -1.7 | i
O=c1[nH]c(=S)n(C2CCCCC2)c(O)c1C=NCCN1CCOCC1 | -13 | i | i | i | 0.03 | i
CCCCOc1ccc(CSC(=N)N)cc1Cl | 0 | i | i | i | -12* | i
COc1ccc(N(C)S(=O)(=O)c2cccc(C(=O)NC3CCCCCC3)c2)cc1 | 43* | i | i | i | -1.7 | i
O=C(NC1CC(=O)N(c2ccc3c(c2)OCCO3)C1)N1CCC(O)CC1 (stereo not drawn) | x | i | i | i | 0.01 | i
NC(=O)c1ccc(NC(=O)CN2C(=O)NC(c3ccccc3)(c3ccccc3)C2=O)cc1 | -20 | i | i | i | -2.6 | i
Cc1cccc(C(=O)N/N=C/c2cc(Br)c(Br)o2)c1 | -4 | i | i | i | -0.47 | i
SMILES | GPR7 antag | ANO1 activ | CHT inh | CHT allo act | Kir21 inh | ANO1 block
COc1ccccc1CNS(=O)(=O)c1cc(C)ccc1OC | 4 | i | i | i | -5.6* | i
COc1cccc(NC(=O)c2ccccc2-c2ccccc2)c1 | 5 | i | i | i | -4.2* | i
O=C(C[n+]1cc(Br)cc(Br)c1)c1ccc(Cl)cc1 | -6 | i | i | i | 1.1 | i
O=c1c2c3c(sc2nc2sc(C4CC4)nn12)CCCC3 | -13 | i | i | i | 1.3 | 25*
COc1cccc2c1cc1c(=O)n(CC(=O)NCc3ccccn3)nc(C)n12 | -2 | i | i | i | -1.9 | i
Cc1cc(C)nc(N2CCCC(C(=O)Nc3cc(F)ccc3C)C2)n1 (stereo not drawn) | -8 | i | i | i | -0.01 | i
CN(C)CCNc1nc2sc3c(c2c(=O)n1-c1ccccc1)CCCCC3 | -6 | i | i | i | -0.17 | i
C=CCNC(=O)CN1c2cccc3cccc(c23)S1(=O)=O | 5 | -6.6* | i | i | -1.4 | i
COc1ccc(S(=O)(=O)N2CCCOC2CNC(=O)C(=O)NCCCn2ccnc2)cc1 (stereo not drawn) | -8 | -7.3* | i | i | 1.4 | i
O=C(CN1c2cccc3cccc(c23)S1(=O)=O)N1CCN(c2ccccc2)CC1 | x | i | x | x | x | x
CCC1(c2ccc(F)cc2)NC(=O)N(CC(=O)Nc2cc(C)on2)C1=O (stereo not drawn) | x | -39* | x | x | x | x
O=C(CCCn1c(SCC(=O)c2ccc(F)cc2)nc2ccccc2c1=O)NCc1ccccc1 | -2 | i | i | i | 2.1 | 25*
COc1ccc(/C=N/NC2=NS(=O)(=O)c3ccccc32)cc1OC | -7 | i | i | i | 0.35 | i
CCOc1ccc(NC(=O)CSc2nc(=O)n(CCCN3CCOCC3)c3c2CCC3)cc1 | x | i | i | i | -1.3 | i
CCCCCc1nnc(NC(=O)Cn2cnc3ccccc3c2=O)s1 | -12 | i | i | i | 0.18 | i
CN(C)S(=O)(=O)c1cccc(COc2ccccc2C(=O)Nc2ccccc2)c1 | 15 | i | i | i | -0.94 | i
CCn1c(/C=C/N(C(C)=O)c2ccccc2)[n+](CCCS(=O)(=O)[O-])c2cc(Cl)c(Cl)cc21 | -6 | i | i | i | 1.4 | i
Cc1c(C=O)c(=O)n(-c2ccccc2)n1-c1ccccc1 | 20* | i | i | i | 1.7 | i
COc1ccc2c(c1)C(C)=CC(C)(C)N2S(=O)(=O)c1ccc(Br)cc1 | 29* | i | i | i | 0.59 | i
CC(=O)Nc1c(NC(C)C)c2ccccc2oc1=O | -11 | i | i | i | 0.67 | i
C/C=C/C=C/[C@H]1Cc2cc(O)cc(O)c2O1 | x | x | i | i | -4.3* | i
Cc1noc(NS(=O)(=O)c2ccc(NC(=O)CCCOc3ccc(Cl)cc3Cl)cc2)c1C | -24 | i | i | i | 0.99 | i
CCOC(=O)C1=C(C)N=c2s/c(=C/c3ccc(OCC(=O)O)cc3)c(=O)n2C1c1ccc(SC)cc1 (stereo not drawn) | -7 | i | i | i | 0.75 | i
CCOc1ccccc1CNC(=O)CCc1cn(CC)c2ccccc12 | 3 | i | i | i | -5.9* | i
Cc1onc(-c2ccccc2)c1CNS(=O)(=O)c1ccccc1[N+](=O)[O-] | 0 | i | i | i | -6.9* | i
